Reference: PubChem BioAssay (NCI)
About 79,000 compounds went through this panel and 15% of them were active in at least one assay; those are over-represented in the sample as a whole. Values without a mark were called inactive. Active and inactive are the calls of the source. Rule as the data show it: active = growth inhibition above about 70%; inactive = the rest.

Tests used:
[1] = NCI Yeast Anticancer Drug Screen. Data for the rad50 strain (AID 155);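 also: 0% = growth of vehicle-only cultures of the same strain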; conditions: S. cerevisiae rad50 strain growth inhibition, active compounds read high
Method in brief: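 Growth of the mutant yeast was measured after compound exposure and referenced to vehicle-treated cultures.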

[2] = NCI Yeast Anticancer Drug Screen. Data for the mec2-1 strain (AID 157); conditions: S. cerevisiae mec2-1 strain, active compounds read high
Method in brief: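 Readout is yeast growth inhibition, normalised to vehicle-treated controls, in the mec2-1 strain exposed to compound.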

[3] = NCI Yeast Anticancer Drug Screen. Data for the sgs1 mgt1 strain (AID 161);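 also: 0% = growth of cultures given vehicle only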; conditions: S. cerevisiae sgs1 mgt1 strain, active compounds read high
Method in brief: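 Compounds are added to genetically altered yeast, and growth is compared with cultures given vehicle alone to give percent inhibition.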

[4] = NCI Yeast Anticancer Drug Screen. Data for the cln2 rad14 strain (AID 165);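 also: 0% = growth equal to vehicle treated cultures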; conditions: S. cerevisiae cln2 rad14 strain, active compounds read high
Method in brief: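 Relative to vehicle controls, growth inhibition of compound-treated cln2 rad14 yeast was recorded.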

[5] = NCI Yeast Anticancer Drug Screen. Data for the bub3 strain (AID 167); conditions: S. cerevisiae bub3 mutant strain, active compounds read high
Method in brief: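 Whole-cell yeast assay. The mutant strain was incubated with compounds, and growth inhibition was determined by comparison with vehicle-treated cells.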

[6] = NCI Yeast Anticancer Drug Screen. Data for the mlh1 rad18 strain (AID 175); conditions: S. cerevisiae mlh1 rad18 strain growth inhibition, active compounds read high
Method in brief: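 Test agents were incubated with a yeast strain of defined genotype (DNA damage repair defect). Inhibition of growth was derived by comparison with vehicle-exposed cultures.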

[7] = at 5.0 µM (retest, dose inferred, filed as 0.5)
[8] = at 50.0 µM (retest, dose inferred, filed as 5.0)

Structure (SMILES) | growth inhibition [1, 7] | growth inhibition [1, 8] | growth inhibition ([1]; at 50.0 µM) | growth inhibition [2, 7] | growth inhibition [2, 8] | growth inhibition ([2]; at 50.0 µM) | growth inhibition [3, 7] | growth inhibition [3, 8] | growth inhibition ([3]; at 50.0 µM) | growth inhibition [4, 7] | growth inhibition [4, 8] | growth inhibition ([4]; at 50.0 µM) | growth inhibition [5, 7] | growth inhibition [5, 8] | growth inhibition ([5]; at 50.0 µM) | growth inhibition [6, 7] | growth inhibition [6, 8] | growth inhibition ([6]; at 50.0 µM)
Nc1ccc(S(=O)(=O)Nc2nc3ccccc3nc2N2CCCCCC2)cc1 | 30% | 79% (active) | 43.5% | 30% | 87% (active) | 48.1% | 36% | 92% (active) | 82.2% (active) | 40% | 92% (active) | 82.5% (active) | 44% | 95% (active) | 85.2% (active) | 39% | 90% (active) | 85.6% (active)
Cc1ccc(C)c(N2C(=O)C(=O)C(c3nc4ccccc4o3)/C(=N\NC(=O)c3ccccc3O)C2=O)c1 (configuration not stated) | 6% | 21% | 62.3% | 1% | 29% | 55.2% | 7% | 21% | 63% | 8% | 33% | 53.6% | 6% | 29% | 27.4% | 5% | 7% | 71.9% (active)
Nc1ccc(C2CCC[C@H]2c2ccc(N)cc2)cc1 (some centres not stated) | 0% | 93% (active) | 48.8% | 15% | 87% (active) | 46.8% | 14% | 90% (active) | 53.2% | 1% | 66% | 39.6% | -3% | 81% (active) | 58.6% | 21% | 95% (active) | 49.1%
CCOC(=O)CNC(=O)Sc1ccc(C(C)(C)C)cc1C | 17% | 32% | 0.05% | 22% | 74% (active) | 19.8% | 17% | 60% | 82% (active) | 19% | 84% (active) | 75.7% (active) | 14% | 92% (active) | 69.7% | 29% | 50% | 26.7%
CCOC(=O)[C@]12CCC[C@@]1(O)NC(=O)c1cnccc12 | 33% | 99% (active) | 97.3% (active) | 13% | 99% (active) | 97.7% (active) | 15% | 98% (active) | 97.4% (active) | -1% | 7% | 91.2% (active) | -2% | 9% | 96.9% (active) | 0% | 97% (active) | 97.3% (active)
C/C(=N\NC(=S)N1CCN(Cc2ccccc2)CC1)c1ccccn1 | 23% | 76% (active) | 90.3% (active) | 23% | 85% (active) | 88.8% (active) | 12% | 80% (active) | 31.2% | 8% | 73% (active) | -14.7% | 31% | 96% (active) | 11.7% | 15% | 74% (active) | 81.6% (active)
CC(C)C1(c2ccccc2)C(=O)c2ccccc2C1=O | -6% | 42% | 71.8% (active) | -7% | 50% | 77.5% (active) | -5% | 73% (active) | 84.7% (active) | 2% | 10% | 68.2% | -11% | 14% | 79.2% (active) | -8% | 37% | 46.1%
CCCCCCCNCCCCCC | 64% | 92% (active) | 67.7% | 20% | 69% | 63.8% | 73% (active) | 93% (active) | 84.7% (active) | 28% | 86% (active) | 68.3% | 75% (active) | 97% (active) | 67.1% | 78% (active) | 94% (active) | 48.6%
O=C(Nc1ccccc1)OCCc1ccc(Br)cc1 | -10% | -9% | 13.2% | -23% | -31% | 23.7% | -1% | -11% | 14.4% | 1% | -2% | -7.85% | -5% | 7% | 6.1% | -5% | 0% | -3.25%
CCN(CC)CCNc1c(C)ccc2cccnc12 | 0% | 7% | 33.5% | -4% | -4% | 35.9% | -2% | -2% | 29.4% | -1% | -14% | -29.2% | -1% | 2% | 53.8% | 0% | 8% | 51.5%
CCc1c(Nc2ccccc2C)[nH]c(N)nc1=S | -2% | -32% | -6.6% | -2% | -7% | 5.35% | -1% | -7% | 12.4% | -7% | -15% | -7% | -4% | 8% | 77.2% (active) | -1% | -7% | -12.4%
CC(C)(C)C(=O)CC(=O)C(F)(F)C(F)(F)C(F)(F)F.CC(C)(C)C(=O)CC(=O)C(F)(F)C(F)(F)C(F)(F)F.CC(C)(C)C(=O)CC(=O)C(F)(F)C(F)(F)C(F)(F)F.[Fe] | 21% | 85% (active) | 38.5% | 5% | 88% (active) | 9.3% | 43% | 88% (active) | 74.9% (active) | 13% | 91% (active) | 19.8% | -1% | 37% | -1.15% | 32% | 93% (active) | 84.5% (active)
CCC(CC)COC(=O)C(C)=O | -2% | 1% | -11.7% | 2% | 0% | 19.4% | 1% | 3% | 18.1% | -1% | -4% | 25.6% | 0% | 5% | 4.3% | -1% | 2% | 26.9%
COc1cc2c(ccc3cc4cccc[n+]4cc32)c(Br)c1OC | 0% | 44% | 76.8% (active) | -6% | 73% (active) | 42.5% | -7% | 39% | 73.2% (active) | -8% | 13% | 20.4% | -5% | 46% | 10.4% | 4% | 75% (active) | 67.8%
CCOC(=O)CCc1ccc(OC)c(OC)c1 | 1% | -2% | -9.55% | 16% | -4% | 23% | 0% | -2% | 22.9% | 3% | -8% | 38.7% | -2% | 19% | 17.4% | 2% | -1% | -5.15%
CSC(=S)NNC(C)c1nccc2ccccc12 (configuration not stated) | 23% | 97% (active) | 97.8% (active) | -3% | 98% (active) | 98.8% (active) | 29% | 97% (active) | 98.8% (active) | -8% | 97% (active) | 97.8% (active) | -7% | 97% (active) | 98.2% (active) | 2% | 97% (active) | 98.8% (active)
CC(CCNCCC#N)CC(C)(C)C (configuration not stated) | 6% | 66% | 76.9% (active) | -4% | 32% | 47.8% | 9% | 43% | 86.2% (active) | 7% | 33% | 48.5% | 7% | 47% | 63% | 12% | 66% | 68.8%
O=C(O)c1c(Cl)c(Cl)c(Cl)c(Cl)c1-c1c2cc(I)c(=O)c(I)c-2oc2c(I)c(O)c(I)cc12 | 75% (active) | 98% (active) | 91.3% (active) | 99% (active) | 99% (active) | 92.1% (active) | 82% (active) | 98% (active) | 91.6% (active) | 98% (active) | 97% (active) | 90.2% (active) | 98% (active) | 98% (active) | 91.4% (active) | 97% (active) | 97% (active) | 91.2% (active)
CC1=CC2C(O)(CC(CO)=CC3C4C(C)(C)C4(OC(=O)c4ccccc4)C(OC(=O)c4ccccc4)C(C)C32O)C1=O (configuration not stated) | 95% (active) | 96% (active) | 90.3% (active) | 96% (active) | 98% (active) | 91.7% (active) | 96% (active) | 97% (active) | 92% (active) | 73% (active) | 97% (active) | 88.3% (active) | 95% (active) | 96% (active) | 89.2% (active) | 97% (active) | 97% (active) | 88.6% (active)
